Bioassay records (PubChem)
CHT allo act = allosterically activates the human high affinity choline transporter; Q9GZV3; CHT-expressing cells, membrane potential dye, choline EC20; stronger effect = higher value; LV-AA mutant CHT in HEK293 cells; B-score at 10 µM; actives 0.49% (n = 310,000); AID 488977;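 active = initial fluorescence not abnormally high and integrated response B-score, plate-corrected, over 3 SD above library mean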
CHT block = inhibitors of human choline transporter CHT; Q9GZV3; CHT-expressing cells, membrane potential dye, choline response; stronger effect = lower value; B-score at 10 µM; actives 0.86% (n = 310,000);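 active = B-score over 3 SD under the library average, and starting fluorescence ratio not unusually high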;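 note: choline stimulus applied at its EC90 after an EC20 pre-addition; B-score computed on integrated fluorescence ratio after choline addition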
Platelet DG rel = platelet dense granule release activity; inhibition, %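 (compounds screened at 7.5 µM in platelet-rich plasma)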; human platelet-rich plasma, SFLLRN dense granule ATP release, luminescence; AID 1663; actives 0.22% (n = 300,000);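 active = mean replicate score, as percent of positive control, at or above 50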
HIF activator = HIF pathway transcriptional activation | activation, % at 7.5 µM (by protocol) | AID 1910 | actives 0.32% (n = 300,000) | U2OS HRE-luciferase reporter, luminescence; normalized: DMSO 0%, desferrioxamine 100%;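 active = mean activation of at least 10% of the iron chelator positive control signal, with at least half of replicates also reaching 10%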
AI-2 QS modul = modulators of Vibrio harveyi AI-2 quorum sensing system; Vibrio harveyi JMH597 AI-2 luminescence/OD600 ratio, 9 h; stronger effect = lower value; strain lacks LuxN and CqsS sensors; 0 = neutral-control median; activity change, % at 7.5 µM; actives 0.4% (n = 300,000); in the data active = activity change below about -75%, passing the limit was not always enough;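 note: luminescence divided by OD600 gain over 9 h not by final OD600 alone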
VLA-4 inh = inhibition in a human VLA-4 binding assay. actives 0.2% (n = 330,000). AID 2557. inhibition, % (about 7 µM as worked out from the volumes in the protocol). VLA-4 expressing cells, ligand binding flow cytometry; in the data active = inhibition above about 50%
Target sequence (P13612 whole entry, looked up): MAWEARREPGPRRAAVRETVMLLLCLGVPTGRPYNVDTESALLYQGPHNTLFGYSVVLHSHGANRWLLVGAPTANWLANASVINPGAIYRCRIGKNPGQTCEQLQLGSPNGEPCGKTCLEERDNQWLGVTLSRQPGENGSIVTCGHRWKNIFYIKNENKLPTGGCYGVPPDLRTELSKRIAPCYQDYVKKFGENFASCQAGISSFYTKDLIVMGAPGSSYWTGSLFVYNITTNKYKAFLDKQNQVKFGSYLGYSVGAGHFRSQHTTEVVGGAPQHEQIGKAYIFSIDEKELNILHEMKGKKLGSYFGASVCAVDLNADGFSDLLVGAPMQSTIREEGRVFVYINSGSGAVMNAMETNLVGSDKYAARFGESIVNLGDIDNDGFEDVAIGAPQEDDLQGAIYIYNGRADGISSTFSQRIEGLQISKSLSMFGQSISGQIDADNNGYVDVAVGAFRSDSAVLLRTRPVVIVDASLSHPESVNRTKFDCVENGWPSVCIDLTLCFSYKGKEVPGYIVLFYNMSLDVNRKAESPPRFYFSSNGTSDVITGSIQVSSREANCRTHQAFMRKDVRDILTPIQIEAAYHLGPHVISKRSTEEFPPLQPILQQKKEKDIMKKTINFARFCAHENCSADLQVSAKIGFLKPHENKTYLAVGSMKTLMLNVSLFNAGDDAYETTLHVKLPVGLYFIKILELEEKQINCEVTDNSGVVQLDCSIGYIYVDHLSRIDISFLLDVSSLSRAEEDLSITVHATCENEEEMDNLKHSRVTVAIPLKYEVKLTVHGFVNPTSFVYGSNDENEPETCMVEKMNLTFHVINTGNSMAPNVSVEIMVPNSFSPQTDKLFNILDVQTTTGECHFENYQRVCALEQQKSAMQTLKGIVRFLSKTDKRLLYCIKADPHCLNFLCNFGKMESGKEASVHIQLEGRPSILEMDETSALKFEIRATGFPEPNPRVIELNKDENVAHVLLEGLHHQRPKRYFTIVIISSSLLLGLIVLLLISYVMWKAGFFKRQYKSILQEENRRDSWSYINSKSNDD
CHT act confirm = confirmation of human choline transporter (CHT) activators. shares compounds with CHT allo act. CHT-expressing cells, membrane potential dye fluorescence (FDSS); % of choline EC20–EC90 response window; HEK293 expressing CHT LV-AA mutant; choline added at its EC20. activation, % at 10 µM. actives 91% (n = 2,500). AID 504833;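 active = primary screen active, with duplicate mean activation above negative control mean plus 3 SD, cut at about 11% in these data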
HEK293 MP dye = activity in parental HEK293 cells lacking CHT. actives 62% (n = 2,500). ratio readout change at 10 µM, hits read low. shares compounds with CHT allo act. membrane potential dye fluorescence (FDSS); measured after EC20 choline addition;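 active = duplicate-averaged ratio beyond 3 SD from buffer wells, up or down, though filed actives are nearly all decreases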
Large screens that a line does not name were inactive (follow-up assays come after a bar, where shown). Sampled rows, rich in hits. Any-hit rate of the full collection: about 2.2%.

CCOC(=O)N1CCN(c2cc(NCCO)c([N+](=O)[O-])c3nonc23)CC1	none | CHT act confirm 39 | HEK293 MP dye -32
CC1CCN(c2nc3c(c(=O)n(C)c(=O)n3C)n2Cc2ccccc2)CC1	CHT allo act 6.61 | CHT act confirm inactive | HEK293 MP dye inactive
COc1ccc(CC(=O)NNS(=O)(=O)c2ccc(F)cc2)cc1	none
c1ccc(-c2csc(Nc3cccnc3)n2)nc1	none | CHT act confirm 50 | HEK293 MP dye -55
Clc1cccc(C[n+]2cc(-c3ccccc3)n3c2CCC3)c1	CHT allo act 8.8 | CHT act confirm 67 | HEK293 MP dye -43
CC1(C(=O)c2ccccc2)C2c3c(ccc4ccccc34)OC(=O)C21C(=O)N1CCOCC1 (stereo not drawn)	CHT allo act 7.3 | CHT act confirm 16 | HEK293 MP dye inactive
CCCCCCSc1ccc([C@H]2N[C@@](CC(C)C)(C(=O)OC)[C@H]3C(=O)N(C)C(=O)[C@@H]23)cc1OC	CHT allo act 7.2 | CHT act confirm 18 | HEK293 MP dye inactive
CCOC(=O)c1c(C)c(C(=O)Nc2ccc3c(c2)OCO3)c(C)n1C	none
C=CCOc1ccc(C(=O)Nc2ncn[nH]2)cc1	none
COC(=O)c1cc(C(=O)N2CCN(c3ccccc3OC)CC2)cc([N+](=O)[O-])c1	CHT allo act 6.8 | CHT act confirm 13 | HEK293 MP dye inactive
CC(=O)N1CCN(S(=O)(=O)c2cccc(C(=O)NC3CCCc4ccccc43)c2)CC1 (stereo not drawn)	none
Cc1ccc(-c2c(C#N)c(N)nc3c2CCCCC3)cc1	none
O=C(CCC1CCCN(C(=O)C2CCCC2)C1)NCc1ccc(F)c(F)c1 (stereo not drawn)	none
C[n+]1ccc(/C=C/c2cccs2)cc1	none | CHT act confirm 62 | HEK293 MP dye -42
O=C(C1CCN(Cc2ccc(F)cc2)CC1)N(CCc1ccccc1)Cc1ccccc1	CHT allo act 6.82 | CHT act confirm 28.8 | HEK293 MP dye inactive
CN(CCc1cn[nH]c1)C(=O)C1CCC(=O)N(CC2CCCCC2)C1 (stereo not drawn)	none (no result: CHT allo act, CHT block, VLA-4 inh)
C#CCOCCOCCOCCNc1nc(N2CCOCC2)nc(N2CCN(C(=O)CCCCCCCCCCNC(=O)[C@@H]([C@H](C)CC)n3cc(CCCCCN)nn3)CC2)n1	CHT allo act 8.4 (no result: Platelet DG rel, HIF activator, AI-2 QS modul) | CHT act confirm inactive | HEK293 MP dye -32
CC(C)(O)/C=C/C[C@](C)(O)C1CC[C@]2(C)C1[C@H](O[C@H]1O[C@@H](CO)[C@H](O)[C@@H](O)[C@@H]1O)CC1[C@@]3(C)CC[C@H](O)C(C)(C)C3[C@@H](O)C[C@]12C (stereo partly drawn)	none (no result: CHT allo act, CHT block, Platelet DG rel, HIF activator, AI-2 QS modul)
Cc1cc(NCc2ccco2)nc2cc(O)ccc12	CHT allo act 8.6 | CHT act confirm 29 | HEK293 MP dye -42
COc1ccc(S(=O)(=O)N2CCN(CC3CC=CCC3)CC2)cc1 (stereo not drawn)	none
O=C(CN1C(=O)CSc2ccc(S(=O)(=O)N3CCOCC3)cc21)NCc1cccnc1	none
COc1ccc(Br)cc1CN(C)C(=O)c1ccccc1OCc1c(C)noc1C	none | CHT act confirm 37.7 | HEK293 MP dye inactive
Cc1cc(C)c(C#N)c(SCc2ccc(F)cc2)n1	none
CC1C(=O)C(C)C(c2ccccc2F)NC1c1ccccc1F (stereo not drawn)	none | CHT act confirm 28 | HEK293 MP dye inactive
COc1cc2c(cc1OC)C(C)=NC1(CCCCC1)C2	CHT allo act 9.8 | CHT act confirm 30 | HEK293 MP dye -44
CC[n+]1c(/C=C/Nc2ccccc2)oc2ccc(OC)cc21	none
Cc1cc(=O)[nH]c(SC(C)C(=O)Nc2cccc3ccccc23)n1 (stereo not drawn)	none
CCCC1=[N+](CC(=O)c2ccccc2)CCn2c(C)ccc21	CHT allo act 8.14 | CHT act confirm 40.0 | HEK293 MP dye inactive
CC1CC(C)CN(C(=O)c2cc(S(=O)(=O)N3CCCCC3)ccc2Cl)C1 (stereo not drawn)	none
COc1cc2c(cc1OC)C(C)=NCC2	CHT allo act 14 | CHT act confirm 60 | HEK293 MP dye -68
S=c1[nH]nc(-c2ccc(Cl)cc2)n1/N=C/c1cccs1	none
Cc1nn2c(NCCN(C)C)c3c(nc2c1-c1ccccc1)CCCC3	none (no result: Platelet DG rel, HIF activator) | CHT act confirm 11 | HEK293 MP dye -51
CCCc1cc(NCCCN2CCOCC2)n2c(nc3ccccc32)c1C#N	none
CCOC(=O)C(NC(=O)c1ccccc1)(N1CCOCC1)C(F)(F)F (stereo not drawn)	none
CCOC(=O)c1c(N)n(-c2ccc(N)cc2)c2nc3ccccc3nc12	none
COc1ccc(NC(=O)CSC2=NCCN2)cc1	none
Cn1c(=O)c(=O)n(C)c2cc(S(=O)(=O)N3CCN(C4CCCCC4)CC3)ccc21	CHT allo act 13 | CHT act confirm 106 | HEK293 MP dye -50
Clc1ccc(-c2nc3ccncc3[nH]2)cc1	CHT allo act 6.8, Platelet DG rel inconclusive | CHT act confirm 52 | HEK293 MP dye -51
O=C(CCc1nc2ccccc2s1)NC1CCOC1=O (stereo not drawn)	none
CN1CCN(c2nc3c(c(=O)[nH]c(=O)n3C)n2CCSc2nnnn2-c2ccccc2)CC1	CHT allo act 8.19 | CHT act confirm 58.7 | HEK293 MP dye -67.8
C=CCNC(=O)c1ccc2c3n(nc2c1)-c1ccc(Cl)cc1CO3	CHT allo act 6.46 | CHT act confirm 15.4 | HEK293 MP dye -20.4
CSc1nnc2c(n1)OC(C)=Nc1ccccc1-2	none | CHT act confirm 41 | HEK293 MP dye -41
CN1CCN(c2nc3c(c(=O)[nH]c(=O)n3C)n2CCSc2nc3ccccc3s2)CC1	CHT allo act 9.2 | CHT act confirm 50 | HEK293 MP dye -55
CC(C)Sc1cc(Cl)nc(NC(=O)Nc2ccccc2)n1	none
O=C1CCC(C(=O)N(Cc2cccs2)C2(C(=O)NC3CCCCC3)CCCCC2)N1 (stereo not drawn)	CHT allo act 7 | CHT act confirm 31 | HEK293 MP dye inactive
CN1CCCC1=Nc1c2c(nc3ccccc13)N(C)CC2	CHT allo act 8.9 | CHT act confirm 61 | HEK293 MP dye -57
COc1cc(C(=O)N/N=C/c2ccccn2)cc(OC)c1OC	none
Cc1c(C(O)CN2CCN(Cc3ccc4c(c3)OCO4)CC2)c2ccccc2n1C (stereo not drawn)	CHT allo act 6.82 | CHT act confirm 31.0 | HEK293 MP dye -27.1
CC1C(=O)N(Cc2cccc(F)c2)c2ccccc2N1C(=O)c1ccccc1 (stereo not drawn)	none
Cc1ccc[n+](CC(=O)c2ccc(NC(=O)c3ccccc3)cc2)c1C	none
COc1ccc(C(=O)c2no[n+]([O-])c2C(=O)c2ccc(OC)cc2)cc1	AI-2 QS modul inconclusive
COC(=O)c1ccncc1C(=O)Nc1ccc(OC)cc1	none
CCN1CCN(c2nc3c(c(=O)[nH]c(=O)n3C)n2CCCc2ccccc2)CC1	none | CHT act confirm 33 | HEK293 MP dye -54
CN1CCN(CC(=O)Nc2sc3c(c2C(=O)Nc2ccccc2)CCCC3)CC1	none | CHT act confirm 45 | HEK293 MP dye -31
